From the supplement of paper PMC10849652 come the findings set out here.

Of roughly 7,900 targets only a part is listed; those with a hit were picked by preference. About 0.6% of all pairs of compound and target were hits. Values without a mark were called inactive.

Chain of UniProt Q641Q2 (Q641Q2 whole entry, looked up): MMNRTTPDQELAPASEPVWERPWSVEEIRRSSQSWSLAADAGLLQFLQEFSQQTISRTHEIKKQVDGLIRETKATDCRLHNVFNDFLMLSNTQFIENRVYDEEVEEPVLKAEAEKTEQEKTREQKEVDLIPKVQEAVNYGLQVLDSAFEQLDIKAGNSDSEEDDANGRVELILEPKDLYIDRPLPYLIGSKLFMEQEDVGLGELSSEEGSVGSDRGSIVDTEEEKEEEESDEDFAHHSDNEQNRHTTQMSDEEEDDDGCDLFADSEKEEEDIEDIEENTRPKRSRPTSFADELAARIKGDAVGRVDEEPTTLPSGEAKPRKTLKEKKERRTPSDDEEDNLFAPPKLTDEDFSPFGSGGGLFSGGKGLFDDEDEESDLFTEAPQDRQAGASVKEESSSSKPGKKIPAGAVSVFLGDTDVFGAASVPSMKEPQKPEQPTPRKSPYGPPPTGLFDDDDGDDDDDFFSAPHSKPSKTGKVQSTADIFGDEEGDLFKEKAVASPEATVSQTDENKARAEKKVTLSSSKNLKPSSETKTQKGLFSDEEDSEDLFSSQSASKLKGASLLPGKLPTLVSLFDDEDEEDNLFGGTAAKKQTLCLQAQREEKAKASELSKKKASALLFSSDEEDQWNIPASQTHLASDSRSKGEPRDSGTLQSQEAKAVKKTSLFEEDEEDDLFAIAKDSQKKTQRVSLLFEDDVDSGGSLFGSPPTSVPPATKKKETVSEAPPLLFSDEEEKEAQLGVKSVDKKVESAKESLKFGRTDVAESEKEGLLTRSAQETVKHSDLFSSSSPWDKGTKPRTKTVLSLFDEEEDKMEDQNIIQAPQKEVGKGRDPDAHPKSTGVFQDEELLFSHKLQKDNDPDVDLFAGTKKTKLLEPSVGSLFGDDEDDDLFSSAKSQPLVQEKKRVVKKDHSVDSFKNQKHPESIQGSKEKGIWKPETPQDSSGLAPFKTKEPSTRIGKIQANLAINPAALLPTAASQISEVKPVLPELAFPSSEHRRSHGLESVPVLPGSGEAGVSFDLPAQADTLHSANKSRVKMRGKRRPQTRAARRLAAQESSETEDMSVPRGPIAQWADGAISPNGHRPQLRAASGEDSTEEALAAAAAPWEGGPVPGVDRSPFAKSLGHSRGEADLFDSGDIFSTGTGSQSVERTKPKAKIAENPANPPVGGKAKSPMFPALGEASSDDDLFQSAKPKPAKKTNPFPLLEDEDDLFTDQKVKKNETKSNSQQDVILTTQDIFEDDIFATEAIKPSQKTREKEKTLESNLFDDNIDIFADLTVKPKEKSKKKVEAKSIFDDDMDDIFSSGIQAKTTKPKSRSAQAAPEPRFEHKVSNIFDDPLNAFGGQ
Chain of UniProt P0CG48 (P0CG48 whole entry, looked up): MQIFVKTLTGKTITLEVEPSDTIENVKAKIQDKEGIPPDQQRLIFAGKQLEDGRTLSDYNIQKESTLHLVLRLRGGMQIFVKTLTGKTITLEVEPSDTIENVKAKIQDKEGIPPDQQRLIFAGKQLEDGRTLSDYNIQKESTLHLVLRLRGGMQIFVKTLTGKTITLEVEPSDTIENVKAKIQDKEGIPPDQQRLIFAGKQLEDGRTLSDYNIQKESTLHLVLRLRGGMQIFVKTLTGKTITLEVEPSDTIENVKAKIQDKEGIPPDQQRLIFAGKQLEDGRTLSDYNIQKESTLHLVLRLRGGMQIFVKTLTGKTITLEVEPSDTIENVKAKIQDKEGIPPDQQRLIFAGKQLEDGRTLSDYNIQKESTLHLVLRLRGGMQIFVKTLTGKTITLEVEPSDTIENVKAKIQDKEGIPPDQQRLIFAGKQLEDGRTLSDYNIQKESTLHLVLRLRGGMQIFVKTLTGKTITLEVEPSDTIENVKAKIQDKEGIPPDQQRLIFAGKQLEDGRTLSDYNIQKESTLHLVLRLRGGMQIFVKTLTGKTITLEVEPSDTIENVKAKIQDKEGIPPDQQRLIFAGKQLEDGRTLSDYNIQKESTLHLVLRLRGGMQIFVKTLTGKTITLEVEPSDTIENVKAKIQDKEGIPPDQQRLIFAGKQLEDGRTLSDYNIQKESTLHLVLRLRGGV
Chain of UniProt Q7Z6J8 (Q7Z6J8 whole entry, looked up): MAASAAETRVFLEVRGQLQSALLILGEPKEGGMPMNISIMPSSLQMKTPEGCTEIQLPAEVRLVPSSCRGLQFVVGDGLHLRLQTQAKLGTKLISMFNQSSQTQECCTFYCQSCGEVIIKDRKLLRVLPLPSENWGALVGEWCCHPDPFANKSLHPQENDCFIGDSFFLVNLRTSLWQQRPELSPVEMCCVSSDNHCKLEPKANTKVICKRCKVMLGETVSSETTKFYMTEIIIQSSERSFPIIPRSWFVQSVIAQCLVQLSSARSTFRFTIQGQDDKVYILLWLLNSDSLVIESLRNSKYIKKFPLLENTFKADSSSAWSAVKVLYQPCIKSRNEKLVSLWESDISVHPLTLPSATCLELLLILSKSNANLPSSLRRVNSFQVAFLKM
Chain of UniProt Q8N1B4 (Q8N1B4 whole entry, looked up): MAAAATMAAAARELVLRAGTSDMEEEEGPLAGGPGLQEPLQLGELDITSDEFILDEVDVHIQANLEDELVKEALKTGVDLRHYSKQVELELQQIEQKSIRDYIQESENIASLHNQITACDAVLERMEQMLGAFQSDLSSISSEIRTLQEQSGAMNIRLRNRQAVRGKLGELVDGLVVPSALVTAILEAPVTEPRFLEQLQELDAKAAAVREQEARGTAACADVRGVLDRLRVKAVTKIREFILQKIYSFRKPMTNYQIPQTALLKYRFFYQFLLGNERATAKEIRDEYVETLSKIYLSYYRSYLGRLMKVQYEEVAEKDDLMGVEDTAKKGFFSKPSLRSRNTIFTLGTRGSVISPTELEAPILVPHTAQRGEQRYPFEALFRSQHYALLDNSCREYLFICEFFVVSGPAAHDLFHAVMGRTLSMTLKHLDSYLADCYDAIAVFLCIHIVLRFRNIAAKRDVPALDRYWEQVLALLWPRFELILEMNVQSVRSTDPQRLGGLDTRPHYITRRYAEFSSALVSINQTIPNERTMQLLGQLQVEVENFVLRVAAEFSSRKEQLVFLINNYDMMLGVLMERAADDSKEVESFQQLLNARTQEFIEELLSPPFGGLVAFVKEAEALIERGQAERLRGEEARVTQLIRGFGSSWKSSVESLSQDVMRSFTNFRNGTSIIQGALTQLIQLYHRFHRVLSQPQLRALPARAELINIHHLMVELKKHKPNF
Chain of UniProt Q86SZ2 (Q86SZ2 whole entry, looked up): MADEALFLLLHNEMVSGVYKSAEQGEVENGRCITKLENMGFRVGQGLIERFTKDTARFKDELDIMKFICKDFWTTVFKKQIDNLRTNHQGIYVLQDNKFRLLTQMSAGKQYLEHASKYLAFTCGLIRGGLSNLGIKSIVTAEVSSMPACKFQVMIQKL
Chain of UniProt Q9BTX3 (Q9BTX3 whole entry, looked up): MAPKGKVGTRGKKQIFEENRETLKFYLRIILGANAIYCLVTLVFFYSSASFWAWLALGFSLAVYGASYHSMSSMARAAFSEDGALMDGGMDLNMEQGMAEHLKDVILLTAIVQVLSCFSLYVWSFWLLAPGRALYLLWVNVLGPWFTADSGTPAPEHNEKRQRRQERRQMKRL
Chain of UniProt Q7Z7E8 (Q7Z7E8 whole entry, looked up): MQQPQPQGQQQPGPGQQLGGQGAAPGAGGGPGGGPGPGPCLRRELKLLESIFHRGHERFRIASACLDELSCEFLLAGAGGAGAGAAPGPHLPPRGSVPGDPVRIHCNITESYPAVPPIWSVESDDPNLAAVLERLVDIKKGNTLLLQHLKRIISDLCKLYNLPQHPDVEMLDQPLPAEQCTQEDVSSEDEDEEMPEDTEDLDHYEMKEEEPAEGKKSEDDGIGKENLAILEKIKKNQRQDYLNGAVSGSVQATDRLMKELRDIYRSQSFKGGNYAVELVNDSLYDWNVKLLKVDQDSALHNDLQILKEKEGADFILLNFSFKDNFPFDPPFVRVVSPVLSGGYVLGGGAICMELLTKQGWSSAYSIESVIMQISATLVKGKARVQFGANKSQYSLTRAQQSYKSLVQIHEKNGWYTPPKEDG
Chain of UniProt Q9NP79 (Q9NP79 whole entry, looked up): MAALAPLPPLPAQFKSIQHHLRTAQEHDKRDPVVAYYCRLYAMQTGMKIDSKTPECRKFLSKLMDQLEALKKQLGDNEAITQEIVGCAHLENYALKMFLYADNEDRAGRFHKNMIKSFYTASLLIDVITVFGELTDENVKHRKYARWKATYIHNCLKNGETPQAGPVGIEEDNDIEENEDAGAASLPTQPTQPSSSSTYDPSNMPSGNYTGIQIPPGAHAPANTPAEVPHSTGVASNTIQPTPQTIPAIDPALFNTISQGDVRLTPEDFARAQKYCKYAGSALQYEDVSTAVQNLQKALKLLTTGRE
Chain of UniProt O60784 (O60784 whole entry, looked up): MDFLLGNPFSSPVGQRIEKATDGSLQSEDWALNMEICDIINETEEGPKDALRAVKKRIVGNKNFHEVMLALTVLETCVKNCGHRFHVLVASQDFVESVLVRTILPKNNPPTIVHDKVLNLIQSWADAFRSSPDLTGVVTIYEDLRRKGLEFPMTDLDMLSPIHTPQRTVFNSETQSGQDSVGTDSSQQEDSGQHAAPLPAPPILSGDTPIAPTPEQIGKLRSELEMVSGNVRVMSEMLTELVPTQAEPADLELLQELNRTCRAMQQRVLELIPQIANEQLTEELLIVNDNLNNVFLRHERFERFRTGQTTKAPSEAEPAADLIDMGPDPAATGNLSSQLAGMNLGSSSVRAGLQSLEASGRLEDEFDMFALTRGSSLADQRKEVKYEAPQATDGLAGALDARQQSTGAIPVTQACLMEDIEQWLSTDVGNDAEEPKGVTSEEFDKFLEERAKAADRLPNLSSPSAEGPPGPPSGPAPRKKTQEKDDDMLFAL
Chain of UniProt P51809 (P51809 whole entry, looked up): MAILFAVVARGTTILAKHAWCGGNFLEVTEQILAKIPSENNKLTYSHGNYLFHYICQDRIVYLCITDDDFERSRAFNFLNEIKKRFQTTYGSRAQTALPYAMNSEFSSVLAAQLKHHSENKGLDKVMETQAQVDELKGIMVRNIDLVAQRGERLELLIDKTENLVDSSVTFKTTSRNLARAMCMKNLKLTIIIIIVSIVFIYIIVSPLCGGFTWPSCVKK

Compound in the assay: C1=CC2=C(C=CC(=C2)/C=C\3/C(=O)NC(=NCC4=CC=CS4)S3)N=C1
In words: log2 fold change, soluble protein after heating vs DMSO (PISA); higher = thermal stabilisation; K562 cells, 10 uM, 30 min; active = over 0.2 and 3.5 SD of the protein, either way, in both replicates (recomputed). The method in brief:
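Aliquots of K562 cells (2×10^6 cells/mL) treated with 10 μM compound for 30 min were heated for 3 min over 48°C-58°C. After pooling and extraction in PBS with 0.5% NP-40 at 4°C, soluble protein from a 21,000xg, 90 min spin was quantified by TMTpro 16plex LC-MS/MS with channel sums equalised. Thermal stability is expressed against control samples, from duplicates, as a log2 fold change.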
Regarding VPS72 isoform 2 (UniProt Q15906), the log2 fold change was 0.04.
UBE2J1 (UniProt Q9Y385): the log2 fold change is 0.148.
Under WDR43 (UniProt Q15061) stands -0.028; under UCHL5 isoform 3 (UniProt Q9Y5K5), -0.036; under TMEM161A (UniProt Q9NX61), 0.021.
As to VPS50 (UniProt Q96JG6), the log2 fold change is 0.088.
For the target XRCC6 (UniProt P12956), the log2 fold change was 0.065.
Take WRB (UniProt O00258): the log2 fold change was -0.003.
In the case of TMEM214 (UniProt Q6NUQ4), the log2 fold change was 0.015.
For TOM1 isoform 2 (UniProt O60784), the log2 fold change was -0.006.
Take UBE3D (UniProt Q7Z6J8): the log2 fold change was 0.003.
To TOE1 (UniProt Q96GM8) belongs 0.002; to TRMT2A (UniProt Q8IZ69), -0.016.
For VAMP7 (UniProt P51809), the log2 fold change is 0.016.
In the case of VTA1 (UniProt Q9NP79), the log2 fold change was -0.007.
On to VPS41 (UniProt P49754), for which the log2 fold change was 0.086.
For the target TMEM208 (UniProt Q9BTX3), the log2 fold change was 0.13.
USP14 (UniProt P54578): the log2 fold change was -0.04.
As for TRIM4 (UniProt Q9C037), the log2 fold change is 0.002.
In the case of TMEM41A (UniProt Q96HV5), the log2 fold change was 0.024.
Turning to TRAM1 (UniProt Q15629), the log2 fold change is 0.015.
Turning to USP15 (UniProt Q9Y4E8), the log2 fold change is 0.027.
On to TNNC2 (UniProt P02585), for which the log2 fold change is 0.047.
Turning to VPS52 (UniProt Q8N1B4), the log2 fold change is 0.032.
For TRAPPC6B (UniProt Q86SZ2), the log2 fold change is 0.011.
Under WDR7 (UniProt Q9Y4E6) stands 0.092; under TMEM189-UBE2V1 (UniProt I3L0A0), 0.055.
As to TTI1 (UniProt O43156), the log2 fold change is 0.057.
For WASHC2A (UniProt Q641Q2), the log2 fold change was 0.004.
For the target TSG101 (UniProt Q99816), the log2 fold change was 0.046.
Take TRMT10A (UniProt Q8TBZ6): the log2 fold change is 0.037.
Turning to WARS2 (UniProt Q9UGM6), the log2 fold change was 0.033.
As for UBE2Q1 (UniProt Q7Z7E8), the log2 fold change is 0.019.
Consider VPS53 isoform 4 (UniProt Q5VIR6), for which the log2 fold change is 0.107.
Consider TOM1L1 (UniProt O75674), for which the log2 fold change is -0.038.
With UBC (UniProt P0CG48), the log2 fold change is 0.024.
